Source: PubChem BioAssay (several laboratories)
PHOSPHO1 block: blocks human PHOSPHO1 phosphatase activity; recombinant PHOSPHO1, absorbance phosphatase assay; inhibition, % at 13.3 µM; 290,000 tested, 1.1% active; in the data active means inhibition above about 60%
Target sequence (Q8TCT1 whole entry, looked up): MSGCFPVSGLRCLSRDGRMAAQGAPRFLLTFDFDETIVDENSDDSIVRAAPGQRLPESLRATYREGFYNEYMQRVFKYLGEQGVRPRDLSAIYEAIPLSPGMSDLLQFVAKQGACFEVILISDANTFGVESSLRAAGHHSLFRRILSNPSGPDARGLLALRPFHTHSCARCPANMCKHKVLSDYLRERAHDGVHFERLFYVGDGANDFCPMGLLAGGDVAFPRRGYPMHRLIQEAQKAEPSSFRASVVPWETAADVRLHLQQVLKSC
WT yeast gro inh: growth inhibition of WT yeast, mitochondrial fusion screen; mitochondrial fusion phenotypic screen, WT strain; inhibition, % at 10 µM; 190,000 tested, 2.1% active; in the data active means inhibition above about 58%; tested in S. cerevisiae
SKKanGAS inh: blocks kanamycin growth of S. pyogenes SKKanGAS strain; BacTiter-Glo, 6 h; inhibition, % at 7.5 µM; 300,000 tested, 1.3% active;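 active means mean replicate score, as percent of positive control median, at least 50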;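 further: strain carries kanamycin resistance gene driven by streptokinase promoter and grows in 40 µg/ml kanamycin; loss of luminescence reflects streptokinase promoter inhibition or plain growth inhibition; 0% = median of DMSO wells and 100% = positive control at its reference dose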
Platelet DG rel: modulates dense granule release in human platelets; human platelet-rich plasma, SFLLRN dense granule ATP release, luminescence; inhibition, %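 (compounds screened at 7.5 µM in platelet-rich plasma)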; 300,000 tested, 0.22% active;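 active means mean replicate score, as percent of positive control, at or above 50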
TPT1 inhibitor: inhibitors of Candida albicans tRNA 2'-phosphotransferase TPT1. recombinant caTPT1, FP RNA substrate dephosphorylation. inhibition, % at 5 µM. 300,000 tested, 0.81% active. AID 1962;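 active means inhibition above the mean of all tested compounds plus 3 SD, set per screening campaign, cut at about 24% in these data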;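 further: plate controls were DMSO alone for no effect and ferristatin control at 100 nM for full effect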
Rtt109 HAT inh: blocks Candida albicans Rtt109/Vps75 acetyltransferase activity. Q5AAJ8. purified Rtt109/Vps75, ThioGlo CoA-SH fluorescence, 4 h. 330,000 tested, 0.16% active. inhibition, % at 34.9 µM;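 active means inhibition of at least 50% in every replicate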
Target sequence (Q5AAJ8 whole entry, looked up): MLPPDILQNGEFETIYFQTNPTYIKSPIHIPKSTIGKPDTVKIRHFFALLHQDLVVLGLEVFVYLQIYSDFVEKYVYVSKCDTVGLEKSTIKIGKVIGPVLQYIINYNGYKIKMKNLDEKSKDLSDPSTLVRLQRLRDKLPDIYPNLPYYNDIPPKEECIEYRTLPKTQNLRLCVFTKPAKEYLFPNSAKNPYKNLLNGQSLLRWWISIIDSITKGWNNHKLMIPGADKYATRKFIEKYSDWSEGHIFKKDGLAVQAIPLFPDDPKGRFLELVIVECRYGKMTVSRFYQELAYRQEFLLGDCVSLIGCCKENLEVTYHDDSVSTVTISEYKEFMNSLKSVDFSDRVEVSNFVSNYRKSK
Numbers without * were called inactive; ? = inconclusive; nt = no result shown; + = active, no number. In the library only some 3.9% were active in any assay of this set; here they are far more common.

SMILES | PHOSPHO1 block | WT yeast gro inh | SKKanGAS inh | Platelet DG rel | TPT1 inhibitor | Rtt109 HAT inh
Cc1cccc(/C=C2/Sc3ccc(C(=O)N4CCOCC4)cc3NC2=O)c1 | 13 | nt | 36 | -5 | -3 | -2
COc1cc(C2CC(=O)N3CN(c4ccccc4C)CSC3=C2C#N)cc(OC)c1OC (centres undefined) | 88* | 22 | -5 | -11 | 3 | nt
COc1ccc(C(=O)C(CCC(CNC(C)(C)C)C(=O)c2ccc(OC)cc2)CNC(C)(C)C)cc1 (centres undefined) | 0 | 13 | 0 | ? | 0 | 62*
OCCCc1nc2n(n1)C(c1cccs1)C=C(c1ccc(Br)cc1)N2 (centres undefined) | 18 | 61* | 24 | 17 | -58 | nt
O=C(CSc1ncccn1)NCc1ccc2c(c1)OCO2 | 44 | nt | -1 | 5 | -5 | -26
O=[N+]([O-])c1ccc(C=Nc2cccc3ccccc23)s1 | 41 | 12 | 12 | -3 | -4 | -6
COC(=O)c1ccc2nc(NC(=O)C3CC3)sc2c1 | 18 | nt | -3 | -6 | 0 | -2
CC1(C)CC[C@]2(C(=O)O)CC[C@]3(C)C(=CC[C@@H]4[C@@]5(C)CC[C@H](O)C(C)(C)[C@@H]5CC[C@]43C)[C@@H]2C1 | 18 | nt | nt | nt | -5 | 1
Cc1ccccc1N1C(S)=C(C#N)C(=O)NC1c1cccs1 (centres undefined) | 19 | -6 | -1 | 3 | 1 | +
CNC(=O)/C(C#N)=C\c1cc(C)n(-c2ccc(N3CCOCC3)cc2)c1C | 28 | -3 | 62* | 6 | 1 | nt
CCCN(CCC)C(=O)CC(c1ccccc1)c1cc(Br)ccc1O (centres undefined) | -1 | 76* | nt | 20 | 1 | -16
CCOc1ccc(C(O)(c2ccccc2)C(CN2CCCC2)c2ccccc2)cc1 (centres undefined) | 7 | nt | -3 | -3 | -2 | -9
COC(=O)CSC1=C(C#N)C(=O)NC(c2ccccc2)S1 (centres undefined) | 98* | -6 | -1 | -1 | 3 | 12
COc1ccc2c(C)nc(Nc3nc(C)c(C)c(=O)[nH]3)nc2c1 | 23 | 62* | 31 | 10 | 1 | 0
N#C/C(=C\c1ccc(C(=O)O)cc1)c1ccccn1 | 36 | 16 | 6 | 39 | -4 | -14
COc1cccc(NC(=O)CCC(=O)N2CC(C)Oc3ccc(C)cc32)c1 (centres undefined) | 28 | nt | -3 | 2 | -1 | 6
O=[N+]([O-])c1cc(Br)cc(C=Nc2ccc3c(c2)OCO3)c1O | -40 | nt | 54* | 1 | 0 | -1
COc1ccc(C2c3cc4c(cc3OC(N3CCOCC3)C2C)OCO4)c(OC)c1 (centres undefined) | nt | nt | nt | nt | nt | 3
COc1ccccc1CN(C)C(=O)c1cccc(S(=O)(=O)N2CCc3ccccc3C2)c1 | nt | nt | nt | nt | nt | 1
NS(=O)(=O)c1ccc(NC(=O)COC(=O)CSc2n[nH]c(-c3ccccc3)n2)cc1 | 71* | -1 | 0 | -3 | 3 | 1
Cc1ccc(-c2nn(CCC(=O)O)cc2/C=C\C(=O)c2ccc(Br)cc2)cc1 | 29 | -10 | 73* | -1 | -1 | -1
CCOC(=O)/C=C/S(=O)(=O)c1ccc(NC(C)=O)cc1 | 3 | -1 | 6 | 10 | -1 | 124*
O=C(c1c(F)cccc1F)N(Cc1ccccc1)Cc1ccccc1 | 41 | nt | 2 | -1 | 0 | 4
CCOc1cccc(/C=N/Nc2ccc(S(=O)(=O)N(CC)CC)cn2)c1O | -2 | 5 | 91* | -7 | 0 | -7
COc1ccc(-n2ccnc2SCC(=O)Nc2cc(C)on2)cc1 | 3 | nt | -2 | 8 | 1 | -11
SMILES | PHOSPHO1 block | WT yeast gro inh | SKKanGAS inh | Platelet DG rel | TPT1 inhibitor | Rtt109 HAT inh
Cc1cccc2sc(NNC(=O)c3ccc(S(=O)(=O)N4CC(C)CC(C)C4)cc3)nc12 (centres undefined) | -18 | -14 | 92* | 0 | -5 | 3
CC(Oc1ccc(Cl)cc1Cl)c1ccnc2nc(N3CCOCC3)nn12 (centres undefined) | 8 | 75* | -12 | 3 | 1 | -7
Cc1cccc(N2C(=O)CC(SC(=Nc3ccccc3)Nc3ccccc3)C2=O)c1 (centres undefined) | -7 | 24 | 2 | -2 | 0 | 17
CCN(Cc1ccccc1)S(=O)(=O)c1c(C)[nH]c(C)c1C(=O)N1CCCC1 | 26 | nt | 1 | -14 | 0 | -78
CC1(C)Cc2c(sc3nc(NCCN4CCOCC4)n4ncnc4c23)CO1 | -21 | 0 | -2 | 52* | -1 | 4
Cc1cc(S(=O)(=O)N2CCN(c3c(C)cccc3C)CC2)ccc1F | -5 | 27 | 29 | 9 | -4 | 6
COc1ccccc1CNC(=O)c1ccc(-c2ccccc2Cl)o1 | -9 | 52 | 52* | 5 | 2 | 1
O=C1C(Cl)=C(N2CCCCC2)C(=O)C(Cl)=C1c1cnc(N2CCCCC2)s1 | -14 | 8 | 42 | 10 | nt | 35
COc1ccc(C(=O)NCCCOc2cccc(NC(C)=O)c2)cc1 | 27 | nt | -6 | -1 | -1 | nt
C=CCn1c(SCC(=O)O)nnc1-c1ccc(C(C)(C)C)cc1 | 94* | 0 | 5 | 3 | -4 | 10
CCCCN(C(=O)C(C)(C)Oc1ccc(Cl)cc1)c1c(N)n(CCC)c(=O)[nH]c1=O | nt | nt | nt | nt | nt | 0
CC/C(=N\NC(=O)c1nnn(-c2nonc2N)c1CN(C)c1ccccc1)c1ccccc1 | 12 | nt | -1 | -1 | -1 | 13
Cc1ccccc1C(=O)Nc1nnc(-c2ccc(F)cc2)o1 | -5 | 70* | 61* | 3 | -1 | 1
COc1cccc(NC(=O)CSc2nc3c(sc4ccccc43)c(=O)n2CCCN2CCCC2)c1 | 13 | nt | 9 | -31 | 0 | 9
C=C(C)COc1ccc(-c2n[nH]c(C)c2-c2ccc(Br)cc2)c(O)c1 | 16 | 26 | 99* | 3 | -1 | 1
N#CCSc1nc2c(cc1C#N)CCCCCC2 | 6 | -2 | nt | nt | -2 | -5
O=[N+]([O-])c1cc(N=Nc2ccc3ccccc3c2)ccc1O | 15 | nt | 10 | 55* | -1 | -6
Cc1ccc(/C=C2\Oc3c(ccc(O)c3CN3CCN(CCO)CC3)C2=O)cc1 | 6 | -6 | -3 | -2 | 1 | nt
CC(C)c1ccc2[nH]c3c(c2c1)CCC/C3=N\NC(=O)c1ccncc1 | 24 | nt | 60* | -6 | 0 | 0
Cc1cc(CN2CCN(CCC#N)CC2)c(O)c(C2(C)CCCCC2)c1 | 2 | 84* | 26 | -2 | 1 | 25
COc1ccc(/C=C2\SC(=S)N(NC(=O)c3csc4c3CCCC4)C2=O)cc1 | 72* | 5 | 16 | 3 | -2 | 0
CC(C)(C)c1cc(C2COC(=O)COCCOCC(=O)OCCOCCO2)cc(C(C)(C)C)c1O (centres undefined) | nt | nt | nt | nt | nt | 11
C[C@H]1CN(S(=O)(=O)C(C)(C)C)[C@H](CCO)/C1=C\c1ccccc1 | nt | nt | nt | nt | nt | -3
S=c1[nH]c(-c2ccccc2)cn1/N=C/c1ccncc1 | 70* | nt | -8 | 10 | -1 | 5
CC(C)Cn1c(=O)c(C(=O)N/N=C/c2cccc(F)c2)c(O)c2ccccc21 | -2 | 19 | 64* | -9 | 1 | 6
CC(=O)Nc1nnc(S(=O)(=O)N2CCN(c3ccc([N+](=O)[O-])cc3Cl)CC2)s1 | 38 | nt | 55* | -24 | -3 | 3
CCOc1ccc(S(=O)(=O)NCCC(=O)Nc2cccc(C(=O)OC)c2)cc1 | 32 | nt | 3 | 6 | 0 | 54*
O=S(=O)(NC1=NCCCCC1)c1ccc(Cl)cc1Cl | nt | nt | nt | nt | nt | -7
